Hit rate of the full screen: of about 16,000 compounds, about 5,100 (32%) were called active. Not shown: some 25% with an inconclusive outcome. Calls come from the whole dose curve; as a rule, active = well fitted curve in the direction sought with a large enough effect; inconclusive = small, poorly fitted or top-dose-only effect, or effect the other way; inactive = no such curve, though single readings can be large or run the other way. Some of the results follow. Peptide text beside a SMILES is read from it.
The compounds below were run against Cytochrome P450 3A4 (Homo sapiens) (UniProt P08684) (assay: Cytochrome panel assay with activity outcomes). Conditions: recombinant CYP, pro-luciferin dealkylation, luminescence, p450-cyp3a4; series mostly up to 57.1 µM.
Chain of Cytochrome P450 3A4 (Homo sapiens) (P08684 whole entry, looked up): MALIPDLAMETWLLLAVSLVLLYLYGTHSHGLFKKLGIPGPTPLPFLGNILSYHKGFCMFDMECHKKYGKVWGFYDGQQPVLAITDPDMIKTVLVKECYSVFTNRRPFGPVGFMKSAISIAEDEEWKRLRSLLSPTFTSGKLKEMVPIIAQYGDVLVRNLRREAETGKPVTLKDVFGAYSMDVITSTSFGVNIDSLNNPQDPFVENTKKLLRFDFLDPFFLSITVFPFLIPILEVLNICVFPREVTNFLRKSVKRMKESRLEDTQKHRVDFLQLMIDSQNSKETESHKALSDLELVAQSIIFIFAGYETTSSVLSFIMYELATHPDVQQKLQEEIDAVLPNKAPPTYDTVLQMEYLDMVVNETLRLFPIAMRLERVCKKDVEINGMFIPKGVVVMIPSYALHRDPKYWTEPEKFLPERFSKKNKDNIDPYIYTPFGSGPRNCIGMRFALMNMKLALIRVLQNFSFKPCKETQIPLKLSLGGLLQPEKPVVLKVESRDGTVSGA
% is set by controls: 0 for no effect and ±100 for the full control effect.

Compound	AC50	activity, negative = inhibition
CN(c1ccccc1)c1nc(-n2ccnc2)nc(-n2ccnc2)n1	0.891 µM (active)	
O=c1[nH][nH]c(=S)c(=O)[nH]1		-14.1% [at 11.4 µM] (inactive)
c1ccc2c(-n3ccnc3)nc(-c3ccoc3)nc2c1	0.2 µM (active)	
CC(C)c1nc2oc3ccccc3c(=O)c2c(=O)n1-c1ccccc1	inactive	
COc1ccc(C(=O)NC(CO)c2nnc(SCc3ccc(Cl)c(Cl)c3)n2C)cc1 (configuration not stated)		-5.47% [at 2.29 µM] (inactive)
O=C(Cc1ccc(Cl)cc1)N1CCN(C(=O)c2ccco2)CC1	inactive	
CC(C)NC[C@H](O)c1ccc2ccccc2c1	inactive	
O=C(NCc1ccccc1)c1sc(=S)n2c1[nH]c(=O)c1ccccc12	3.98 µM (active)	
CS(=O)(=O)N1CCC[C@@]2(CCN(C(c3ccccc3)c3ccccc3)C2)C1	10 µM (active)	
CCCNC(=O)OC[C@@H]1O[C@H](CCO/N=C\C[C@H]2C=C[C@H](OC(C)=O)[C@@H](COC(C)=O)O2)C=C[C@@H]1Oc1ccc(OC)cc1	3.98 µM (active)	
COc1ccc(/C(C#N)=C/c2c(-c3ccc(Cl)cc3)nc3c(C)cccn23)cc1	2.82 µM (active)	
C=C(CC1([C@@H](NP(=O)(c2ccccc2)c2ccccc2)[C@H]2C[C@@H]2CCN(C(=O)OCC)S(=O)(=O)c2ccc(C)cc2)CC1)c1ccccc1	1.58 µM (active)	
COc1ccccc1NC(=O)CN1CCN(C2c3ccccc3-c3ccccc32)CC1	12.6 µM (active)	
O=c1c(-c2cccs2)nc2cnc(N3CCNCC3)nc2n1C1CC1	6.31 µM (active)	
C[C@@H](C(=O)NCCc1c[nH]c2ccccc12)[C@H]1C[C@]1(C)[C@H](NC(=O)OCc1ccccc1)c1ccccc1	1.58 µM (active)	
COc1ccc(/C=C/C(=O)NCc2cn(C)nc2C)cc1COc1ccc(Br)cc1	3.16 µM (active)	
CCc1cc2c(=O)c(-c3cnn(-c4ccccc4)c3)coc2c(CN2CCOCC2)c1O		12.2% [at 11.4 µM] (inactive)
Clc1ccccc1-c1ccc2ncnc(NCc3cccnc3)c2c1	2 µM (active)	
CC(C)Cn1c(C(C)C)nc([N+](=O)[O-])c1S(=O)(=O)c1ccc(F)cc1	4.47 µM (active)	
NCc1ccccc1CC(=O)N[C@@H]1C(=O)N2C(C(=O)O)=C(CSc3nnnn3CC(=O)O)CS[C@@H]12		-2.75% [at 25.6 µM] (inactive)
Cn1cc(-c2nc3cnc(Oc4ccccc4)nc3n(Cc3cccs3)c2=O)c2ccccc21	inactive	

Compound	AC50	activity, negative = inhibition
COc1ccc(CNc2cc(-c3cccnc3)ncn2)c(OC)c1	1.58 µM (active)	
CCc1ccccc1N1C(=O)c2cccc3c(N4CCOCC4)c([N+](=O)[O-])cc(c23)C1=O	inactive	
COc1cc(/C=N/O)cc(Br)c1OCc1ccc(Cl)cc1	15.8 µM (active)	
CC1(C)c2ssc(=S)c2-c2ccccc2N1C(=O)CSC1=NCCS1	1.78 µM (active)	
CC(C)NC[C@H](O)c1ccc(NS(C)(=O)=O)cc1	inactive	
COc1ccc(-n2c(CNC(=O)c3ccc(S(=O)(=O)N4CCCC4)cc3)n[nH]c2=S)cc1	12.6 µM (active)	
Nc1ccc(S(=O)(=O)NC(=O)c2ccccc2)cc1		-6.82% [at 25.6 µM] (inactive)
N#CCCn1c(=O)c(-c2cccc(C#N)c2)nc2cnc(Oc3cccc(Cl)c3)nc21	inactive	
CC(=O)N1CCC[C@@]2(CCN(c3ncccn3)C2)C1	inactive	
CCOC(=O)C1=NNC2(c3ccc(Cl)cc3)C(=O)N(c3cc(C)cc(C)c3)C(=O)C12 (configuration not stated)	2.24 µM (active)	
NC(=O)c1cc[n+](CC2=C(C(=O)[O-])N3C(=O)[C@@H](NC(=O)Cc4cccs4)[C@@H]3SC2)cc1		-15.1% [at 25.6 µM] (inactive)
COc1cccc(-c2noc(-c3cccnc3)n2)c1	5.01 µM (active)	
CCc1c(C(=O)O)[nH]c2ccc(Br)cc12	inactive	
CCC(C)(C)n1nnnc1C(c1ccc(C)cc1)N1CCC(C)CC1 (configuration not stated)		21.5% [at 2.29 µM] (inactive)
N#Cc1c[nH]n2c(=O)c3c(nc12)CCCC3	inactive	
CC(=O)N[C@@H](CC(=O)O)C(=O)N[C@@H](CCC(=O)O)C(=O)O (Ac-Asp-Glu-OH)	inactive	
CCNc1ncc2nc(CCc3ccccc3)c(=O)n(Cc3ccc(F)cc3)c2n1	2.51 µM (active)	
Cc1nn(Cc2c(F)c(F)c(F)c(F)c2F)c(C)c1NC(=O)c1c(-c2ccccc2)nn(-c2ccccc2)c1C	2.24 µM (active)	
Fc1ccccc1NC(=S)NCCc1ccccc1	12.6 µM (active)	
Cc1ccc(/C=C/C2=Cc3c(sc(NC(=O)CSc4n[nH]c(N)n4)c3C#N)C(C)(C)C2)o1	14.1 µM (active)	
COc1ccccc1CN(Cc1cc2cc3c(cc2[nH]c1=O)OCCO3)Cc1nnnn1Cc1ccco1	10 µM (active)	

Compound	AC50	activity, negative = inhibition
CCc1c(C)nc(N)n2c(SCC(=O)Nc3ccccc3)nnc12	17.8 µM (active)	
CCOc1ccc(C2C(C(=O)O)c3ccccc3C(=O)N2CCN2CCOCC2)cc1 (configuration not stated)	inactive	
O=C(O)c1nnsc1-c1ccc(-c2snnc2C(=O)O)cc1		-0.252% [at 11.4 µM] (inactive)
CNc1c2c(nn1C)CCCC2	inactive	
Cc1ccccc1NC(=O)C(C)c1cccc(C(=O)c2ccccc2)c1 (configuration not stated)	7.94 µM (active)	
COc1ccc(-c2cnnn2-c2ccc(NC(=O)c3ccco3)cc2)cc1OC	1 µM (active)	
CC(C)Cn1c(SCC(=O)c2c(N)n(C)c(=O)n(C)c2=O)nc2ccccc21	2.51 µM (active)	
CC(CP(=O)(O)O)NC(=O)Cc1ccccc1 (configuration not stated)	inactive	
Cc1occc1C(=O)NNC(=O)c1ccc(F)cc1	inactive	
CCOC(=O)c1c(NC(=O)CCc2ccc(CC)o2)sc(C)c1C	12.6 µM (active)	
CC(/C=N\NC(=O)Cn1c(C)nc2ccccc21)=C\c1ccccc1	inactive	
CC[N+](C)(CC)CCOC(=O)C1c2ccccc2Oc2ccccc21	inactive	
CC[N+](CC)(CC)CC(=O)Nc1c(C)cccc1C	inactive	
CN1CCN(c2nc(-c3ccccc3)cc(C(F)(F)F)n2)CC1	inactive	
Cc1c(Cl)cccc1NC(=O)CCC(=O)NNC(=O)c1ccco1		1.8% [at 2.29 µM] (inactive)
COc1ccc(-c2cc(C(=O)O)c3c(C)nn(-c4ccccn4)c3n2)cc1	inactive	
Cc1ccc(C(=O)O)cc1N1C(=O)c2cccc3cc(Br)cc(c23)C1=O		19.6% [at 2.29 µM] (inactive)
Cc1ccc(C(=O)N2C3C=CC(C3)C2(C(F)(F)F)C(F)(F)F)cc1 (configuration not stated)	1.12 µM (active)	
Nc1ccccc1C(=O)/C=C\c1ccc2c(c1)OCO2	3.16 µM (active)	
Cc1nc2ncnn2c(C)c1CCC(=O)NC(C)c1ccc2c(c1)OCCO2 (configuration not stated)	15.8 µM (active)	

Source: PubChem BioAssay AID1851 (National Center for Advancing Translational Sciences (NCATS), 2009)
